Screening data: PubChem BioAssay, several laboratories
tim23-1 inh = inhibits growth of tim23-1 mutant yeast; S. cerevisiae tim23-1 growth, BacTiter-Glo luminescence, 24 h; inhibition, % at 20 µM; 1.3% of 330,000 active; AID 463212;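 active means growth inhibition of the mutant yeast at or above 50%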;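 further: temperature-sensitive mutant grown at 25 °C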
tim10-1 inh = growth inhibitors of tim10-1 mutant yeast; S. cerevisiae tim10-1 ts strain growth, BacTiter-Glo, 24 h; inhibition, % at 20 µM; 2.2% of 330,000 active; AID 463190;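 active means inhibition of at least 40%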;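 further: mutant grown at 25 °C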
Rce1 inhib = blocks yeast Ras-converting enzyme; Q03530; yeast membranes, quenched prenylated peptide cleavage fluorescence; calls only; 0.27% of 290,000 active; AID 2563;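 active means fall in fluorescence gain of 50% or more versus controls, with final raw signal at or below 3038400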
Target sequence (Q03530 whole entry, looked up): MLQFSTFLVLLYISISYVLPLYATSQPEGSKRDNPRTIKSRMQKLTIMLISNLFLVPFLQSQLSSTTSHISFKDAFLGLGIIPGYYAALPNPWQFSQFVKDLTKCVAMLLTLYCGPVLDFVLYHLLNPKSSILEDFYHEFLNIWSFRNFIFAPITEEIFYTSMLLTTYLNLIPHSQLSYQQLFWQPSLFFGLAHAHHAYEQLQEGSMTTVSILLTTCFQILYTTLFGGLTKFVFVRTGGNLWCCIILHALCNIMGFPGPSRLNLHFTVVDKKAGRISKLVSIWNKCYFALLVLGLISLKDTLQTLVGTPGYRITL
TIM10 inh = TIM10 yeast growth inhibition. inhibition, % at 10 µM. S. cerevisiae TIM10 strain growth, BacTiter-Glo luminescence, 24 h. 1.4% of 330,000 active;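 active means inhibition of 40% or more at the single tested concentration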;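 further: wild-type TIM10 isogenic control strain grown at permissive 25 °C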
PfHsp90 set2 = inhibits growth of yeast expressing Plasmodium falciparum Hsp90; 0.32% of 310,000 active; S. cerevisiae expressing PfHsp90, BacTiter-Glo ATP, 48 h; yeast lacking PDR1 and PDR3 efflux regulators; inhibition, % at 9.4 µM; AID 504621;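 active means every replicate shows inhibition above about 80%, whatever the replicate mean, limit read from the data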
tim10-1 confirm = tim10-1 yeast growth inhibition, confirmed; shares compounds with tim10-1 inh; S. cerevisiae tim10-1 ts strain growth, BacTiter-Glo, 24 h; 56% of 7,400 active; inhibition, % at 20 µM;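 active means inhibition of yeast growth at or above a set limit in either of two repeat tests at 20 µM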;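 further: tim10-1 mutant grown at permissive 25 °C to find synthetic lethal compounds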
Numbers stand for hits; i = inactive; nt = not tested or not shown; + = active, no number; ! = repeats disagree. Hits are enriched below; roughly 3.7% of the tested compounds scored in any of these assays.

SMILES | tim23-1 inh | tim10-1 inh | Rce1 inhib | TIM10 inh | PfHsp90 set2 | tim10-1 confirm
COc1cc(C2CC(=O)Oc3cc4c(cc32)OCO4)cc(OC)c1OC (configuration not stated) | i | i | nt | i | i | nt
COc1ccccc1N1CCN(C2CC(=O)N(c3cccc(Br)c3)C2=O)CC1 (configuration not stated) | i | 49 | i | i | i | 36
O=C(Nc1ccccc1Cl)C1CCCN(c2ncnc3c2nc2n3CCCCC2)C1 (configuration not stated) | i | 54 | i | i | i | i
N#Cc1c(N)nc2c(c1-c1ccc(Br)s1)CCCC2 | i | i | i | i | i | nt
COc1ccc(S(=O)(=O)N2CCN(C(=O)c3ccc([N+](=O)[O-])o3)CC2)cc1 | i | 51 | i | i | i | 45
C=CCN1CC(c2nc3ccccc3n2Cc2cccc3ccccc23)CC1=O (configuration not stated) | i | 45 | nt | i | i | i
CC1(C)Cc2c(cnn2-c2ccccc2)C(NC(=O)c2ccoc2)C1 (configuration not stated) | i | i | i | i | i | nt
C=CCc1cccc(CNc2nc3ccccc3n2CC)c1O | i | i | i | i | i | nt
O=C(Nc1nccs1)c1ccc(Cl)c([N+](=O)[O-])c1 | i | i | i | i | i | nt
Cc1cc(N)n2nc(C)c(-c3ccccc3)c2n1 | nt | nt | i | nt | i | nt
O=c1cc(-c2ccccc2Cl)oc2cccc(O)c12 | i | i | i | i | i | nt
CCOc1ccc(NC(=S)NNc2ccnc3cc(Cl)ccc23)cc1 | i | 47 | i | i | nt | i
C=C(C)C1CC=C(C)/C(=N/NC(=S)Nc2ccccc2)C1 (configuration not stated) | i | 41 | i | i | i | i
Cn1c(N)c(C(=O)COC(=O)CCCOc2ccc(Cl)cc2Cl)c(=O)n(C)c1=O | i | 41.7 | i | i | i | 41.3
COc1cc(/C=C2/SC(=S)NC2=O)ccc1OS(=O)(=O)c1ccc(C)cc1 | i | i | i | i | i | nt
COCc1nc2c([nH]1)c(=O)n(C)c(=O)n2CC(C)C | i | i | nt | i | i | nt
O=C(OCC(=O)c1ccc[nH]1)c1cncc(Br)c1 | i | i | nt | i | i | nt
Cc1nn(Cc2c(F)c(F)c(F)c(F)c2F)c(C)c1NC(=O)c1ccc(COc2ccc(Cl)cc2Cl)o1 | i | 48.9 | i | i | i | 40.9
N#C/C(=C/c1ccc(N2CCCCC2)cc1)c1cccc(F)c1 | i | i | i | i | i | nt
Cc1cc(SCC(=O)NC(=O)NCc2ccco2)nc2ccccc12 | i | 43.0 | i | i | nt | 34.6
COC(=O)n1c(=O)oc2cc(S(=O)(=O)N3CCOCC3)ccc21 | i | i | i | i | nt | nt
O=c1c2cn[nH]c2nc(SCc2ccccc2F)n1-c1ccc(Br)cc1 | i | 42 | i | i | i | i
CCn1c(C)c(Br)c(=O)c(C(=O)OC)c1-c1ccc(Cl)cc1 | i | i | i | i | i | nt
CN(C)CCCN(C(=O)c1ccc([N+](=O)[O-])s1)c1nc2cc3c(cc2s1)OCCO3 | i | 43 | i | i | i | 39
O=C(/C=C/c1cccc([N+](=O)[O-])c1)NCCSCc1ccc(Cl)cc1Cl | i | 42 | nt | i | i | 35
SMILES | tim23-1 inh | tim10-1 inh | Rce1 inhib | TIM10 inh | PfHsp90 set2 | tim10-1 confirm
[O-][n+]1cccc2c(Br)cc(Br)c(O)c21 | i | 49 | nt | i | 107 | i
CCCSc1ccc2nc(-c3ccccc3)cn2c1 | i | 45 | i | i | i | i
C/C(=N\Nc1nc(C)cc(-c2ccccc2)n1)c1ccccc1 | i | i | i | i | i | nt
Cc1nn(Cc2ccc(Cl)cc2Cl)c(C)c1NC(=O)CCl | i | i | i | i | i | nt
COc1ccc(CNc2cccc3[nH]c(C(F)(F)F)nc23)cc1 | i | 43 | i | i | i | i
COc1ccc(N2C(=O)CC(N3CCN(c4ccccc4OC)CC3)C2=O)cc1 (configuration not stated) | i | i | i | i | i | nt
COc1ccc(C(=O)N/C(=C\c2cn(C)c3ccccc23)C(=O)NCCCN2CCOCC2)cc1 | i | i | i | i | i | nt
O=C(C(Cc1ccccc1)n1cccc1)N1CCN(Cc2ccccc2)CC1 (configuration not stated) | i | 42 | i | i | i | i
COc1ccc(OC)c(-c2cc(C(=O)Nc3c(C)nn(Cc4ccccc4)c3C)no2)c1 | i | 41 | i | i | i | i
O=C1OCCN1C(=O)[C@H]1[C@H](c2ccc(F)cc2)C(c2cccc(Cl)c2)=NN1c1ccccc1 | i | i | nt | i | i | nt
O=C(CS(=O)(=O)c1ccccc1)Nc1nc(-c2ccccc2)cs1 | i | 47.3 | i | i | i | 40.4
c1ccc(CN(Cc2ccco2)C(c2ccncc2)c2nnnn2C2CCCC2)cc1 (configuration not stated) | i | i | i | i | i | nt
CCOc1ccc(N2CC(C(=O)Nc3nnc(Cc4ccc(OC)cc4)s3)CC2=O)cc1 (configuration not stated) | i | i | i | i | i | nt
CCC(C)c1ccc(NC(=O)C2CCCN(c3ncccn3)C2)cc1 (configuration not stated) | i | 42 | i | i | i | 41
O=C(Oc1ccc(C(=S)N2CCCCC2)cc1)c1ccccc1F | i | 55.5 | i | i | i | i
Cc1ccc(NC(=O)C2CC2C)cc1S(=O)(=O)N1CCOCC1 (configuration not stated) | i | i | i | i | nt | nt
O=C(/C=C/c1cccc(Cl)c1)OCc1cn2cc(Cl)ccc2n1 | i | 42.6 | i | i | i | i
O=C(CSC(=S)N1CCSCC1)c1ccc(Cl)cc1 | i | i | i | i | i | nt
COc1ccc(C(=O)NCC2OCCc3ccccc32)c(O)c1 (configuration not stated) | i | 45 | i | i | i | i
COC(=O)c1ccc2nc(NC(=O)C(C)(C)C)sc2c1 | i | 42 | i | i | i | 35
COc1ccccc1NC(=O)CN1CCN(CC(=O)Nc2ccc(Cl)c(C(F)(F)F)c2)CC1 | nt | nt | nt | nt | i | nt
COc1cc(C2Nc3cccc4cccc(c34)N2)ccc1OC(C)=O | i | 41 | i | i | i | 39
CNC(=O)c1sc(-c2ccccc2)nc1C | i | i | i | i | i | nt
CCN1C(=O)N(C)[C@@H](c2ccccc2)C(C(C)=O)=C1C | i | i | i | i | i | nt
O=C(Oc1cc(Cl)ccc1Cl)c1ccc(N2CCOCC2)c([N+](=O)[O-])c1 | i | i | i | i | i | nt
SMILES | tim23-1 inh | tim10-1 inh | Rce1 inhib | TIM10 inh | PfHsp90 set2 | tim10-1 confirm
O=C(c1ccc2nccnc2c1)N1CCCC(N2CCN(c3ccc(F)cc3)CC2)C1 (configuration not stated) | i | i | i | i | i | nt
O=[N+]([O-])c1cc(Cl)ccc1N1CCN(c2ccccc2O)CC1 | i | 59 | i | i | i | 53
CN1CCN(c2ccccc2NC(=O)c2ccc(-c3ccc(Cl)c(Cl)c3)o2)CC1 | i | 55 | i | i | nt | 38
O=C(NCc1ccncc1)c1ccc(NS(=O)(=O)c2ccccc2)cc1 | i | i | i | i | i | nt
CC(C)(C)c1ccc(/C=C/C(=O)N2CCN(c3ncccn3)CC2)cc1 | i | 43 | i | i | i | 35
Cc1c(NC(=O)COC(=O)/C=C/c2ccccc2Br)c(=O)n(-c2ccccc2)n1C | i | i | nt | i | i | nt
COc1ccc(/C=N/Nc2cn[nH]c(=O)c2Cl)cc1 | i | 41.7 | i | i | i | i
